{
  "source": "the supplement of paper PMC5641865",
  "about": "“A screen for kinase inhibitors identifies antimicrobial imidazopyridine aminofurazans as specific inhibitors of the Listeria monocytogenes PASTA kinase PrkA” (The Journal of Biological Chemistry, 2017)",
  "note": "Structures can show the parent of a compound that is named as a salt. ± gives the standard deviation of the averaged measurements.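 Also: End-point A600 read in BHI broth at 37 °C with 2% DMSO, inhibition computed as (1 − OD with compound plus ceftriaxone ÷ OD with ceftriaxone only) × 100.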",
  "data": [
    {"system": "Listeria monocytogenes 10403S", "assay": "growth inhibition relative to ceftriaxone-alone control; higher = stronger potentiation of ceftriaxone growth inhibition", "conditions": "10 µM; ceftriaxone 1 ug/ml; 12 h", "units": {"growth inhibition": "%"}, "values": [
      {"smiles": "O=C(Nc1cccc(Nc2ncc(Br)c(NCCc3cnc[nH]3)n2)c1)N1CCCC1", "growth inhibition": "9.34 ± 13"},
      {"smiles": "NS(=O)(=O)c1cccc(-c2cc3ccncc3cc2OCc2ccccc2)c1", "growth inhibition": "8.53 ± 3.9"},
      {"smiles": "Cc1ccc(NC(=O)c2ccc(CN3CCN(C)CC3)cc2)cc1Nc1nccc(-c2cccnc2)n1", "note": "[Imatinib (Gleevec)]", "growth inhibition": "16.3 ± 4.7"},
      {"smiles": "C=CC(=O)N1CCC[C@@H](n2nc(-c3ccc(Oc4ccccc4)cc3)c3c(N)ncnc32)C1", "growth inhibition": "42.1 ± 24"},
      {"smiles": "COc1ccc2ncn(-c3cc(O[C@H](C)c4ccccc4C(F)(F)F)c(C(N)=O)s3)c2c1", "growth inhibition": "0.811 ± 11"},
      {"smiles": "Cc1ccc(Nc2nccc(N(C)c3ccc4c(C)n(C)nc4c3)n2)cc1S(N)(=O)=O", "note": "[Pazopanib HCl]", "growth inhibition": "20.4 ± 13"},
      {"smiles": "Cc1ccc(-n2nc(C(C)(C)C)cc2NC(=O)Nc2ccc(OCCN3CCOCC3)c3ccccc23)cc1", "note": "[BIRB 796 (Doramapimod)]", "growth inhibition": "10.5 ± 14"},
      {"smiles": "CN(c1ccc(NC(=O)NCCN2CCOCC2)cc1)c1ccnc(Nc2ccc(CS(C)(=O)=O)cc2)n1", "growth inhibition": "-5.31 ± 3"},
      {"smiles": "COC(=O)Nc1nc2cc(Oc3ccc(NC(=O)Nc4ccccc4)cc3)ccc2[nH]1", "growth inhibition": "8.77 ± 1.8"},
      {"smiles": "NS(=O)(=O)c1ccc(-c2ccc3c(NC(=O)C4CC4)n[nH]c3c2)cc1", "growth inhibition": "-10.8 ± 16"},
      {"smiles": "COc1ccc(-c2coc3ncnc(N)c23)cc1", "growth inhibition": "8.14 ± 12"},
      {"smiles": "CS(=O)(=O)CCNCc1nc(-c2ccc3ncnc(Nc4ccc(OCc5cccc(C(F)(F)F)c5)cc4)c3c2)cs1", "growth inhibition": "-8.22 ± 14"},
      {"smiles": "Cn1cc(-c2ccc3ncc(Cc4ccc5ncccc5c4)n3n2)cn1", "growth inhibition": "-1.22 ± 3.1"},
      {"smiles": "COc1cc2ncnc(Nc3ccc(F)c(Cl)c3)c2cc1OCCCN1CCOCC1", "note": "[Gefitinib (Iressa)]", "growth inhibition": "31 ± 21"},
      {"smiles": "COc1cc(C)c(NC(=O)CN(C)C)cc1Nc1nc(Nc2cccc(F)c2C(N)=O)c2cc[nH]c2n1", "growth inhibition": "-5.99 ± 8.5"},
      {"smiles": "Cc1ccc([N+](=O)[O-])cc1S(=O)(=O)N(C)/N=C/c1cnc2ccc(Br)cn12", "growth inhibition": "2.5 ± 4.3"},
      {"smiles": "CNC(=O)Nc1ccc(-c2nc(N3CC4CCC(C3)O4)c3cnn(C4CCC5(CC4)OCCO5)c3n2)cc1", "growth inhibition": "7.7 ± 6.6"},
      {"smiles": "Oc1cccc(-c2nc(-c3ccccc3)[nH]c2-c2ccncc2)c1", "growth inhibition": "-3.01 ± 1.1"},
      {"smiles": "CCn1c(-c2nonc2N)nc2c(C#CCN)ncc(OCCCN)c21", "growth inhibition": "-1.03 ± 0.6"},
      {"smiles": "COc1ccc(-c2cc3c(N)ncnc3o2)cc1", "growth inhibition": "-3.61 ± 1.9"},
      {"smiles": "Cc1ccc2c(-c3ccnc(Nc4ccc5c(c4)OCCO5)n3)c(-c3ccc(C(F)(F)F)cc3)nn2n1", "growth inhibition": "-1.85 ± 0.84"},
      {"smiles": "Clc1ccc(Nc2nnc(Cc3ccncc3)c3ccccc23)cc1", "note": "[Vatalinib 2HCl (PTK787)]", "growth inhibition": "24.8 ± 20"},
      {"smiles": "Nc1ncnc2occ(-c3ccc(NC(=O)Nc4cc(C(F)(F)F)ccc4F)cc3)c12", "growth inhibition": "-0.902 ± 0.59"},
      {"smiles": "COc1ccc(-c2ccncc2)cc1C(N)=O", "growth inhibition": "-4.48 ± 7.1"},
      {"smiles": "COc1cccc(-n2nc(C)c3c(N/N=C(\\C)c4ccncc4)ncnc32)c1", "growth inhibition": "-12.5 ± 20"},
      {"smiles": "Cc1ccc(-c2cc3c(NC(=O)C4CC4)ncnc3o2)cc1", "growth inhibition": "-3.41 ± 5.3"},
      {"smiles": "Cc1ccc(Nc2ccnc(Nc3cccc(C(N)=O)c3)n2)cc1O", "growth inhibition": "-4.84 ± 3.2"},
      {"smiles": "Cc1csc(-c2nnc(Nc3ccc(Oc4ncccc4-c4ccnc(N)n4)cc3)c3ccccc23)c1", "growth inhibition": "64 ± 34"},
      {"smiles": "CCN1CCN(Cc2ccc(-c3cc4c(N[C@H](C)c5ccccc5)ncnc4[nH]3)cc2)CC1", "growth inhibition": "22.1 ± 4.2"},
      {"smiles": "CN1CCN(c2nc(C3=C(c4c[nH]c5ccccc45)C(=O)NC3=O)c3ccccc3n2)CC1", "note": "[Sotrastaurin (AEB071)]", "growth inhibition": "44.8 ± 28"},
      {"smiles": "Cc1cc(-c2ccccn2)cc(C)c1/C=C/c1cncc(-c2nn[nH]n2)c1", "growth inhibition": "-7.47 ± 9.6"},
      {"smiles": "Cc1cnc(Nc2ccc(N3CCN(C)CC3)cc2)nc1Nc1cccc(S(=O)(=O)NC(C)(C)C)c1", "growth inhibition": "42.3 ± 24"},
      {"smiles": "NC(=O)c1sc(-n2cnc3ccccc32)cc1OCc1ccccc1Br", "growth inhibition": "-4.4 ± 0.65"},
      {"smiles": "O=C(NCCCNc1nc(Nc2cccc(NC(=O)N3CCCC3)c2)ncc1I)c1cccs1", "growth inhibition": "-19.4 ± 21"},
      {"smiles": "CCc1cnn2c(NCc3ccc[n+]([O-])c3)cc(N3CCCC[C@H]3CCO)nc12", "growth inhibition": "-2.28 ± 10"},
      {"smiles": "Nc1ncnc2c1c(-c1cnc3[nH]ccc3c1)nn2C1CCCC1", "growth inhibition": "42.9 ± 23"},
      {"smiles": "CCS(=O)(=O)c1cccc(-c2cc(C(=O)NC3CCN(C)CC3)c(C)c3[nH]c4ncc(C)cc4c23)c1", "growth inhibition": "31.1 ± 6.9"},
      {"smiles": "O=c1cc(N2CCOCC2)oc2c(-c3cccc4c3sc3ccccc34)cccc12", "growth inhibition": "26.2 ± 7"}
    ]}
  ]
}
